Drawing on PubChem BioAssay (Tox21), this text covers Potency and activation for 14 compounds.

The nature of experiment [1]: qHTS assay to identify small molecule antagonists of the glucocorticoid receptor (GR) signaling pathway - cell viability counter screen (AID 720693). Further: nearly all actives have a fitted effect of over 55% in size. Further: potency means the concentration at half of the fitted maximal effect.
Experiment [2] is described as follows: qHTS assay for identifying genotoxic compounds that show differential cytotoxicity against isogenic chicken DT40 cell lines with known DNA damage response pathways - wild type cell line (AID 743012). Further: nearly all actives have a fitted effect of over 60% in size. Further: potency means the concentration at half of the fitted maximal effect. Put shortly: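 Quantitative HTS on parental DT40 cells: 40 h compound treatment at 37 C/5% CO2, with viability then determined by CellTiter-Glo luminescence. Values serve as the DNA repair-proficient reference for differential cytotoxicity.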
On the technique in general: qHTS replaces the single test concentration by a dilution series.

The nature of experiment [3]: qHTS assay for identifying genotoxic compounds that show differential cytotoxicity against isogenic chicken DT40 cell lines with known DNA damage response pathways - Rev3 mutant cell line (AID 743014). Further: nearly all actives have a fitted effect of over 55% in size. Further: potency means the concentration at half of the fitted maximal effect.
Experiment [4] is described as follows: qHTS assay for identifying genotoxic compounds that show differential cytotoxicity against isogenic chicken DT40 cell lines with known DNA damage response pathways - Rad54/Ku70 mutant cell line (AID 743015). Further: nearly all actives have a fitted effect of over 60% in size. Further: potency means the concentration at half of the fitted maximal effect.
A short description of experiment [5]: qHTS assay to identify small molecule antagonists of the androgen receptor (AR) signaling pathway using the MDA cell line - cell viability counter screen (AID 743041; further: nearly all actives have a fitted effect of over 45% in size; further: potency means the concentration at half of the fitted maximal effect). Summed up: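 Same-well cytotoxicity was assessed by CellTiter-Fluor in MDA-kb2 AR-luc cells after 16 h of compound treatment under R1881 agonism.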
The nature of experiment [6]: qHTS assay to identify small molecule antagonists of the thyroid receptor (TR) signaling pathway - cell viability counter screen (AID 743064). Further: nearly all actives have a fitted effect of over 50% in size. Further: potency means the concentration at half of the fitted maximal effect. Summed up: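 In rat pituitary GH3.TRE-Luc reporter cells co-exposed to compound and 1 nM T3 for 23.5 h, cytotoxicity was assessed with CellTiter-Fluor in the same wells, read by fluorescence.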
In experiment [7] the target is Estrogen receptor (Homo sapiens) (UniProt P03372). Put plainly: qHTS assay to identify small molecule antagonists of the estrogen receptor alpha (ER-alpha) signaling pathway (AID 743069; active means well fitted curve in the direction sought with a large enough effect in the signal ratio in the repeat runs, not every such curve was filed as active; inconclusive means weak or mixed curves, or effect the other way; inactive means no such curve, though single readings can be large or run the other way; the % refers to the signal ratio; further: potency means the concentration at half of the fitted maximal effect). Put shortly: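 Reporter cells (ER-alpha-bla, HEK293 background) are conditioned overnight in stripped-serum medium (2% charcoal-stripped FBS). Compound and 17beta-estradiol exposure runs 18 hr at 37C, 5% CO2.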

Experiment [8] in a line: qHTS assay to identify small molecule antagonists of the estrogen receptor alpha (ER-alpha) signaling pathway - cell viability counter screen (AID 743074; calls by dose curve;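 further: HEK293 cells carrying ER-alpha-UAS-bla reporter stimulated with 17beta-estradiol; nearly all actives have a fitted effect of over 45% in size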; further: potency means the concentration at half of the fitted maximal effect).
Experiment [9] in a line: qHTS assay to identify small molecule antagonists of the estrogen receptor alpha (ER-alpha) signaling pathway using the BG1 cell line (AID 743080; calls by dose curve;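 further: BG1 cells stimulated with 17beta-estradiol alongside compound; nearly all actives have a fitted effect of over 25% in size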; further: potency means the concentration at half of the fitted maximal effect). Put shortly:
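Endogenous full-length ER-alpha in BG1-Luc-4E2 cells drives a stably integrated 4×ERE luciferase gene; compounds were tested against 17beta-estradiol over 21.5 h, with luminescence and multiplexed viability fluorescence recorded.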

Experiment [10] can be described thus: qHTS assay to identify small molecule antagonists of the estrogen receptor alpha (ER-alpha) signaling pathway using the BG1 cell line - cell viability counter screen (AID 743081).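 Further: compound given together with 17beta-estradiol as the ER stimulus; nearly all actives have a fitted effect of over 45% in size.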 Further: potency means the concentration at half of the fitted maximal effect.
The next experiment deals with Aromatase (Homo sapiens) (UniProt P11511). Put plainly: qHTS assay to identify aromatase inhibitors (AID 743083). Further: nearly all actives have a fitted effect of over 55% in size. Further: potency means the concentration at half of the fitted maximal effect.
Experiment [11] can be described thus: qHTS assay to identify small molecule antagonists of the androgen receptor (AR) signaling pathway - cell viability counter screen (AID 743033; further: nearly all actives have a fitted effect of over 45% in size; further: potency means the concentration at half of the fitted maximal effect).
Experiment [12] concerns thyroid hormone receptor (rat, GH3 cells). Description: qHTS assay to identify small molecule agonists of the thyroid receptor (TR) signaling pathway (AID 743066; calls by dose curve; further: on the % scale 0 is the no-effect control and ±100 the full control effect).
Experiment [13] concerns the target Androgen receptor (Homo sapiens) (UniProt P10275). Put plainly: qHTS assay to identify small molecule antagonists of the androgen receptor (AR) signaling pathway (AID 743035; active means well fitted inhibition curve with a large enough effect in the signal ratio in the repeat runs, not every such curve was filed as active; inconclusive means weak or mixed curves, or effect the other way; inactive means no such curve, though single readings can be large or run the other way; the % refers to the signal ratio; further: potency means the concentration at half of the fitted maximal effect). Summed up: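 Cell line: GeneBLAzer AR-UAS-bla GripTite (HEK293). Stimulus: R1881 added after compound. Exposure: 16 h, 37C, 5% CO2. Readout: LiveBLAzer B/G FRET fluorescence after 2 h at room temperature.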

Experiment [14] has the same target. Put plainly: qHTS assay to identify small molecule agonists of the androgen receptor (AR) signaling pathway (AID 743036; active means well fitted activation curve with a large enough effect in the signal ratio in the repeat runs, with a control signal flat, not every such curve was filed as active; inconclusive means weak or mixed curves, or effect the other way; inactive means no such curve, though single readings can be large or run the other way; the % refers to the signal ratio; further: on the % scale 0 is the no-effect control and ±100 the full control effect). Put shortly: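 Cell-based FRET reporter assay: HEK293 line with a UAS-beta-lactamase construct, compounds added in DMSO, 16 h exposure at 37C, then 2 h substrate step at room temperature and fluorescence intensity read.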
Experiment [15] shares this target. Put plainly: qHTS assay to identify small molecule agonists of the androgen receptor (AR) signaling pathway using the MDA cell line (AID 743040; further: on the % scale 0 is the no-effect control and ±100 the full control effect; nearly all actives have a fitted effect of over 20% in size). Summed up: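 Human breast carcinoma MDA-kb2 reporter cells (MMTV-luc, AR/GR elements) were treated for 16 h at 37C in 0% CO2 following a 5 h settling period. Signal was quantified by ONE-Glo luminescence.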
Experiment [16] shares this target. Put plainly: qHTS assay to identify small molecule antagonists of the androgen receptor (AR) signaling pathway using the MDA cell line (AID 743042; further: on the % scale 0 is the no-effect control and ±100 the full control effect; nearly all actives have a fitted effect of over 55% in size). Summed up: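 MDA-kb2 breast carcinoma cells carrying MMTV-luciferase (AR/GR responsive) were co-treated with compounds and the agonist R1881 for 16 h at 37C. Inhibition read as ONE-Glo luminescence; CellTiter-Fluor fluorescence measured in parallel for cytotoxicity.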

A short description of experiment [17]: qHTS assay to identify small molecule antagonists of the thyroid receptor (TR) signaling pathway (AID 743065). Further: nearly all actives have a fitted effect of over 55% in size. Further: potency means the concentration at half of the fitted maximal effect. Summed up: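 GH3.TRE-Luc rat pituitary cells (two TREs driving luciferase) were dosed with compound, then stimulated with 1 nM T3 (final) for 23.5 h at 37 C. ONE-Glo luminescence was the read-out, with CellTiter-Fluor fluorescence as the cytotoxicity counter-screen.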

For experiment [18], the target named is Estrogen receptor (Homo sapiens) (UniProt P03372). Description: qHTS assay to identify small molecule agonists of the estrogen receptor alpha (ER-alpha) signaling pathway (AID 743075; calls by dose curve;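 further: HEK293 GripTite cells with ER-alpha and UAS-driven beta-lactamase reporter; on the % scale 0 is the no-effect control and ±100 the full control effect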). Conditions: HEK293 ER-alpha-UAS-bla, beta-lactamase FRET ratio, 18 h; activation: at 70.1 µM (top of the series).
For experiment [19] the target is unchanged. Description: qHTS assay to identify small molecule agonists of the estrogen receptor alpha (ER-alpha) signaling pathway using the BG1 cell line (AID 743079). Further: on the % scale 0 is the no-effect control and ±100 the full control effect; nearly all actives have a fitted effect of over 20% in size. Conditions: BG1Luc4E2 cells, ERE-luciferase agonist, 22 h.

Several values for one entry are separate records, joined by “and”; a condition that tells them apart may be missing. Equal values may be shown once. A structure can be active in one record and inactive in another. Activity calls are given as the source filed them. Unless noted, the call rests on the fitted dose curve; in most records, active means well fitted curve in the direction sought with a large enough effect in the repeat runs; inconclusive means weak or mixed curves; inactive means no such curve, though single readings can be large; an effect the other way counts as inactive or inconclusive.

Chain of Estrogen receptor (Homo sapiens) (P03372 whole entry, looked up): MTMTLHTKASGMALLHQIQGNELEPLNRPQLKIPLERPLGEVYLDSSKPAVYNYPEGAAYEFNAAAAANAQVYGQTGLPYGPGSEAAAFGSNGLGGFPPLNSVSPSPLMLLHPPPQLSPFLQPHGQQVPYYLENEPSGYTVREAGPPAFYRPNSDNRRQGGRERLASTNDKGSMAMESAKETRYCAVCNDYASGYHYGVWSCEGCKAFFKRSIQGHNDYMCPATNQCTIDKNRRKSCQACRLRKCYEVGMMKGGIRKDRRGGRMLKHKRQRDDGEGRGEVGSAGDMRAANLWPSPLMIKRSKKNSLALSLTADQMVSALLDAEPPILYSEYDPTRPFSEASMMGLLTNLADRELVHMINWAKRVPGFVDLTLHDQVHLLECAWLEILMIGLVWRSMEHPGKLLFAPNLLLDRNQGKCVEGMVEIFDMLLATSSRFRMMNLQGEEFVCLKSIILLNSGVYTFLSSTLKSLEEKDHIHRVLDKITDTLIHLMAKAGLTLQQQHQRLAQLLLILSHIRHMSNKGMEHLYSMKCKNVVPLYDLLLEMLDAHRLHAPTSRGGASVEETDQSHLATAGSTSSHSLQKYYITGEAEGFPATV
Chain of Aromatase (Homo sapiens) (P11511 whole entry, looked up): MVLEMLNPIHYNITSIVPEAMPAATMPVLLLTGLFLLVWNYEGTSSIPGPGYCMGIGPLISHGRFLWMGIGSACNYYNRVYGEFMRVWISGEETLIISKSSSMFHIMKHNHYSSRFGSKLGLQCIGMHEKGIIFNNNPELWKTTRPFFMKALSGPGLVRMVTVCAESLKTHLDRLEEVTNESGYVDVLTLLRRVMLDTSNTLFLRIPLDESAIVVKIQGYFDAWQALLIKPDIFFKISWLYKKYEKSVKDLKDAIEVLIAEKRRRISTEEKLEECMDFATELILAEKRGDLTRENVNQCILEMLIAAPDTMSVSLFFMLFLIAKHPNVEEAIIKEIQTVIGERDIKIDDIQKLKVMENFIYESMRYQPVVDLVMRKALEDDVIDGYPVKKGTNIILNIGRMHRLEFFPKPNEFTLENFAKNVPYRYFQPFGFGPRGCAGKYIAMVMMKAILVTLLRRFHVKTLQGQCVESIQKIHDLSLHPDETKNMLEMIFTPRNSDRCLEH
Chain of Androgen receptor (Homo sapiens) (P10275 whole entry, looked up): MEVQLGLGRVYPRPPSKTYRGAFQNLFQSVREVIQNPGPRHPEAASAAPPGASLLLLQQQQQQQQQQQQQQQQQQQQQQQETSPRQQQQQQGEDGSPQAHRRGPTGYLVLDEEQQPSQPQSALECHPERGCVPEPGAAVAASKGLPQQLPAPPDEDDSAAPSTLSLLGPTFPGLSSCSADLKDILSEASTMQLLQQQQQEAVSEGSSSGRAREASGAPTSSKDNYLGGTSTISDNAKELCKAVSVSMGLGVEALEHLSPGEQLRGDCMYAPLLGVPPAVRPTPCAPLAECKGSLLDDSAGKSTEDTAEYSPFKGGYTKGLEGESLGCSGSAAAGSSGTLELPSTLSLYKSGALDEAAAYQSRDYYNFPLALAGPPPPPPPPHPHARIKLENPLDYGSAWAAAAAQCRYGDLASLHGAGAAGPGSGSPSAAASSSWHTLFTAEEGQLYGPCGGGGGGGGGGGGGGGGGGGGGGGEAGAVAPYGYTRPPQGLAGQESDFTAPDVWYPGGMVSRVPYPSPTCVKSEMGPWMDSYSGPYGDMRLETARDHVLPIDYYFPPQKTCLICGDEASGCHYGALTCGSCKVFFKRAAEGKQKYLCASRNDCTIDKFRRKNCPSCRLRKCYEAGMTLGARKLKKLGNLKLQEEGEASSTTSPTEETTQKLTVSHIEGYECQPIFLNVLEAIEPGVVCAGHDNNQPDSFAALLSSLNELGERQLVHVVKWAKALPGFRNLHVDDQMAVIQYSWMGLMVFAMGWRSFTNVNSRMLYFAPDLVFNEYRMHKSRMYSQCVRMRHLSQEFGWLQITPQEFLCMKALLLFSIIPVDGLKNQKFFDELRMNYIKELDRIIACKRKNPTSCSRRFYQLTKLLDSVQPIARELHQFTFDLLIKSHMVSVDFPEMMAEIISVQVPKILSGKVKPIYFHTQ

In the case of `CCCCCCCC[N+](CCCCCCCC)(CCCCCCCC)CCCCCCCC`, the Potency in experiment [1] is 7.75 µM (active); in [2] it was 2.43 µM (active); in experiment [3], 1.37 µM (active); in experiment [4] it was 1.37 µM (active); in experiment [5], 4.32 µM (active); in experiment [6], 3.43 µM (active). Further, the Potency in experiment [7] is 38.8 µM [cytotoxic] (active); in [8], 15.5 µM (active); in experiment [9], 1.72 µM (active); in experiment [10] it was 24.3 µM (active); with Aromatase (Homo sapiens), 2.16 µM (active).
As for `CCCC1O[C@@H]2C[C@H]3[C@@H]4CCC5=CC(=O)C=C[C@]5(C)[C@H]4[C@@H](O)C[C@]3(C)[C@]2(C(=O)CO)O1` (stereo not given in full), the Potency result in [1], in experiment [2], in experiment [11], in experiment [5], in experiment [6] and in experiment [12] was “inactive” in each case. The Potency result (in experiment [8]; in experiment [10]; in the experiment with Aromatase (Homo sapiens)) was “inactive” in each case. Further, the Potency result is “inactive and 48.6 µM (active)” in [3]; “inactive and 68.7 µM (active) and 54.5 µM (active)” in experiment [4].
For the compound `CC(C)(C)C(=O)OCOC(=O)C1N2C(=O)CC2S(=O)(=O)C1(C)C` (stereo not given), the Potency entry in experiment [1], in experiment [2], in [3], in experiment [4], in experiment [14] and in experiment [15] was “inactive” in each case. Further, the Potency result in experiment [5], in experiment [16], in experiment [6], in experiment [17], in experiment [12] and in experiment [8] was “inactive” in each case. Besides, the Potency entry (in experiment [18]; in experiment [10]; with Aromatase (Homo sapiens)) was “inactive” throughout. Also, the values for the Potency in experiment [13] and in experiment [7] were 6.74 µM (active) and 3.38 µM [inconclusive] (active), respectively. The activation in experiment [19] (at 70.3 µM (top of the series)) was -1.04% (inactive).
As for `CC[C@H]1O[C@]2(CC[C@@H]1C)C[C@@H]1C[C@@H](C/C=C(\C)C[C@@H](C)/C=C/C=C3\CO[C@@H]4[C@H](O)C(C)=C[C@@H](C(=O)O1)[C@]34O)O2`, the Potency in experiment [1] is 13.7 µM (active); in [2], 6.06 µM (active); in experiment [3], 6.8 µM (active); in experiment [4] it was 6.06 µM (active); in experiment [6], 6.06 µM (active); in experiment [17], 5.4 µM (active). Besides, the Potency in [8] was 43.3 µM (active); in [10], 60.6 µM (active); with Aromatase (Homo sapiens), 30.4 µM (active). In experiment [11], the Potency entry is “inactive”.
In the case of `CCCCCCCCCCCCCCCC[N+](C)(C)CCN(Cc1ccc(OC)cc1)c1ncccn1`, the Potency result in [1], in experiment [11], in [5], in experiment [7], in experiment [18] and in experiment [10] was “inactive” in each case. Besides, the Potency in experiment [2] is 1.6 µM (active); in [3] it was 2.02 µM (active); in experiment [4], 2.27 µM (active); in experiment [6], 11.4 µM (active); in the experiment with Aromatase (Homo sapiens), 12.7 µM (active). Also, in [19] (at 32.5 µM (top of the series)), the activation was -16.9% (inactive).
In the case of `CN(C)[C@@H]1C(=O)C(C(N)=O)=C(O)[C@@]2(O)C(=O)C3=C(O)c4c(O)ccc(Cl)c4[C@@H](O)[C@H]3C[C@@H]12`, the Potency result in experiment [1], in experiment [2], in experiment [4], in experiment [11], in experiment [5] and in experiment [17] was “inactive” in each case. Further, the Potency entry (in experiment [12]; in experiment [8]; in [10]; in the experiment with Aromatase (Homo sapiens)) was “inactive” in each case.
For `Cn1cc(C(=O)[C@@H]2CCc3nc[nH]c3C2)c2ccccc21`, the Potency entry in experiment [1], in experiment [2], in experiment [3], in experiment [11], in experiment [5] and in [6] was “inactive” in each case. In addition, the Potency entry in experiment [17], in [12], in experiment [7], in experiment [8], in experiment [18] and in [10] was “inactive” each time. In the experiment with Aromatase (Homo sapiens), the Potency result is “inactive”. Also, the activation in experiment [19] (at 70.3 µM (top of the series)) was 5.8% (inactive).
In the case of `Cc1cccc2c1cc1ccc3cccc4ccc2c1c34`, the Potency result in experiment [1], in [2], in experiment [3], in [11], in experiment [5] and in experiment [6] was “inactive” in each case. The Potency result (in experiment [17]; in experiment [12]; in [8]; with Aromatase (Homo sapiens)) was “inactive” each time. Moreover, the activation in experiment [19] (at 95 µM (top of the series)) was 15.8% (inactive).
In the case of `CC1=C(/C=C/C(C)=C/C=C/C(C)=C/C=O)C(C)(C)CCC1`, the Potency is 24.4 µM (active) in experiment [1]; 13.6 µM (active) in [2]; 9.63 µM (active) in [3]; 12.1 µM (active) in experiment [4]; 7.65 µM (active) in experiment [6]; 8.58 µM (active) in experiment [17]. Besides, the Potency was 54.6 µM (active) in experiment [8], 60.8 µM (active) in [10] and 15.3 µM (active) with Aromatase (Homo sapiens). For the same compound, in experiment [12], the Potency result is “inactive”.
Consider `CC(=O)SC[C@@H](Cc1ccccc1)C(=O)NCC(=O)OCc1ccccc1`, for which the Potency result in experiment [1], in experiment [2], in experiment [4], in experiment [11], in experiment [5] and in experiment [6] was “inactive” throughout. The Potency result in experiment [17], in experiment [12], in experiment [7], in [8], in [18] and in experiment [9] was “inactive” throughout. Besides, in the experiment with Aromatase (Homo sapiens), the Potency entry is “inactive”. Also, the activation in experiment [19] (at 32.5 µM (top of the series)) was 3.92% (inactive).
In the case of `CSc1ccc(C(=O)c2[nH]c(=O)[nH]c2C)cc1`, the Potency result in [1], in [2], in [3], in experiment [11], in experiment [5] and in experiment [7] was “inactive” each time. In addition, the Potency result (in experiment [8]; in experiment [18]; in experiment [9]; in experiment [10]; in the experiment with Aromatase (Homo sapiens)) was “inactive” in each case.
Turning to `O=C(N/N=C/c1ccccc1O)c1ccncc1`, the Potency entry in experiment [1], in [5], in experiment [8] and in [10] was “inactive” each time. Besides, the Potency was 4.22 µM (active) in experiment [2]; 2.98 µM (active) in [3]; 5.96 µM (active) in experiment [4]; 29.8 µM (active) in experiment [17]; 5.96 µM (active) with Aromatase (Homo sapiens).
As to `CNC(=O)c1ccccc1`, the Potency result in experiment [1], in experiment [2], in experiment [4], in [11], in experiment [5] and in [6] was “inactive” in each case. Further, the Potency result in [17], in experiment [12], in experiment [7], in [8], in experiment [18] and in [9] was “inactive” in each case. Further, the Potency result (in experiment [10]; with Aromatase (Homo sapiens)) was “inactive” each time. Besides, in experiment [19] (at 70.3 µM (top of the series)), the activation was -14.7% (inactive).
On to `CC(C)c1ccc2c(c1)CC[C@H]1[C@](C)(CN)CCC[C@]21C`, for which the Potency in [1] is 38.9 µM (active); in experiment [2], 5.45 µM (active); in experiment [3], 6.11 µM (active); in experiment [11], 21.9 µM (active); in [5] it was 24.3 µM (active); in experiment [6], 10.9 µM (active). Besides, the figures for the Potency (in experiment [17]; in [8]; with Aromatase (Homo sapiens)) were 12.2 µM (active), 49 µM (active) and 19.3 µM (active), respectively.
